# Results filed as inconclusive are left out. Entries that show only a call come without a potency. Calls of active or inactive are those of the source. Unless noted, the call rests on the fitted dose curve; in most records, active means well fitted curve in the direction sought with a large enough effect; inconclusive means small, poorly fitted or top-dose-only effect, or another doubt; inactive means no such curve, though single readings can be large; an effect the other way counts as inactive or inconclusive.
# Columns and labels:
# [1] = target: Peroxisome proliferator-activated receptor gamma (Homo sapiens) (UniProt P37231); assay: qHTS assay for small molecule agonists of peroxisome proliferator-activated receptor gamma signaling (AID 588536; active means well fitted curve in the direction sought with a large enough effect in the signal ratio, with a control signal flat, not every such curve was filed as active; the % refers to the signal ratio)
# Outline: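 Beta-lactamase reporter read-out: CCF4 fluorescence (ex 405, em 460/530 nm) after 2 h at RT. HEK293 GeneBLAzer cells were treated for 16 h at 37 C. Hill fits gave EC50 and efficacy versus 2 uM rosiglitazone (100%) and DMSO (0%).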
# [2] = target: Peroxisome proliferator-activated receptor gamma (Homo sapiens) (UniProt P37231); assay: qHTS assay for small molecule antagonists of peroxisome proliferator-activated receptor gamma signaling (AID 588537; active means well fitted inhibition curve with a large enough effect in the signal ratio, with a control signal flat, not every such curve was filed as active; the % refers to the signal ratio;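 further: reporter cells co-stimulated with 50 nM rosiglitazone agonist during compound treatment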)
# Outline: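 Fluorescence at 460 and 530 nm (405 nm excitation) reported beta-lactamase cleavage of CCF4 after 2 h room-temperature loading. HEK293 reporter cells in 1% charcoal/dextran-treated FBS had received compound and rosiglitazone for 16 h.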
# [3] = target: Vitamin D3 receptor (Homo sapiens) (UniProt P11473); assay: qHTS assay for small molecule antagonists of vitamin D receptor signaling (AID 588541; calls by dose curve;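 further: receptor activated by calcitriol during compound treatment; series mostly up to about 77 µM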)
# Outline: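 VDR-UAS-bla HEK293T cells in 2% charcoal-stripped FBS were stimulated with 1-alpha,25-dihydroxyvitamin D3 (3 nM final) plus compound for 16 h at 37 C. The beta-lactamase CCF4 readout was normalized to 50 nM agonist and DMSO, and Hill fits gave IC50.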
# [4] = target: Vitamin D3 receptor (Homo sapiens) (UniProt P11473); assay: qHTS assay for small molecule agonists of vitamin D receptor signaling (AID 588543; calls by dose curve)
# Outline: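 qHTS in agonist mode: compound titrations stimulate a VDR-driven β-lactamase reporter in HEK293T cells over 16 h at 37 °C. Response normalized to 50 nM 1α,25-dihydroxyvitamin D3 = 100%, DMSO = 0%; Hill fitting gives EC50 and maximal response.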
# [5] = qHTS assay for small molecule agonists of retinoid X receptor alpha signaling (AID 588544; calls by dose curve); conditions: HEK293T RXRa-UAS-bla, beta-lactamase reporter, 18 h; 530 nm emission
# [6] = target: Retinoic acid receptor RXR-alpha (Homo sapiens) (UniProt P19793); assay: as above
# [7] = target: Thyroid hormone receptor beta (Homo sapiens) (UniProt P10828); assay: qHTS assay for small molecule agonists of thyroid hormone receptor beta signaling (AID 588545; calls by dose curve)
# Outline: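 Agonist activity was read as beta-lactamase CCF4 fluorescence (405 ex, 460/530 em), scaled between DMSO (0%) and 10 nM T3 (100%), then Hill-fitted for EC50 and efficacy. HEK 293 TR-UAS-bla cells in 2% charcoal/dextran FBS medium were exposed 18 h at 37 C.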
# [8] = qHTS assay for small molecule antagonists of retinoid X receptor alpha signaling (AID 588546; active means well fitted inhibition curve with a large enough effect in the signal ratio, with a control signal flat, not every such curve was filed as active; the % refers to the signal ratio;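 further: cells stimulated with 9-cis-retinoic acid as agonist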); conditions: HEK293T RXRa-UAS-bla, beta-lactamase ratio, antagonist mode; measured here: W530 green channel, cytotoxicity proxy
# Outline: (§1)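 Beta-lactamase reporter inhibition, read as CCF4 fluorescence ratio (ex 405, em 460/530 nm) after 2 h at RT. HEK293T UAS-bla cells, 2500/well, were stimulated with 9-cis-RA at 500 or 100 nM final alongside test compound for 18 h at 37 C.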
# [9] = target: Retinoic acid receptor RXR-alpha (Homo sapiens) (UniProt P19793); assay: as above; conditions: HEK293T RXRa-UAS-bla, beta-lactamase ratio, antagonist mode
# Outline: as §1
# [10] = target: Thyroid hormone receptor beta (Homo sapiens) (UniProt P10828); assay: qHTS assay for small molecule antagonists of thyroid hormone receptor beta signaling (AID 588547; active means well fitted inhibition curve with a large enough effect in the signal ratio, with a control signal flat, not every such curve was filed as active; the % refers to the signal ratio;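 further: cells stimulated with 0.4 nM T3 agonist during compound exposure; series mostly up to about 77 µM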); conditions: TR-UAS-bla HEK293, beta-lactamase ratio, antagonist mode, 18 h
# Outline: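 TR-UAS-bla GripTite HEK293 cells in 2% charcoal/dextran FBS medium; compounds 0.59 nM to 92 uM with T3 at 0.4nM final, 18 h at 37 C. Beta-lactamase read by CCF4 fluorescence (460/530 nm); Hill fits gave IC50 and efficacy.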
# [11] = target: Voltage-gated inwardly rectifying potassium channel KCNH2 (Homo sapiens) (UniProt Q12809); assay: qHTS Assay for Small Molecule Inhibitors of the Human hERG Channel Activity (AID 588834);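 further: lower thallium flux fluorescence means stronger hERG block; nearly all actives have a fitted effect of over 50% in size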; further: potency means the concentration at half of the fitted maximal effect
# Outline: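 Cells were infected with hERG-BacMam virus for 4 hrs at room temperature, grown overnight, then seeded at 2000/well. After dye loading and roughly 10 min compound treatment, thallium influx was triggered and fluorescence recorded.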
# [12] = target: Luciferin 4-monooxygenase (Photinus pyralis) (UniProt P08659); assay: Biochemical firefly luciferase enzyme assay for NPC (AID 624030);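 further: purified P. pyralis luciferase at 10 nM with luciferin and ATP substrate; series mostly up to about 59 µM; nearly all actives have a fitted effect of over 70% in size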
# Outline: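 Purified P. pyralis luciferase at 10 nM in 50 mM Tris Acetate (final), luminescence read within 5 minutes of enzyme addition to compounds. Activity normalised to PTC124 versus DMSO; concentration-response curves classed by r2, magnitude and activity.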
# [13] = target: Bile acid receptor (Homo sapiens) (UniProt Q96RI1); assay: qHTS assay for small molecule antagonists of farnesoid X receptor signaling (AID 588526; calls by dose curve)
# Outline: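 Antagonist mode: titrated compounds tested against chenodeoxycholic acid stimulation (normalized to 50 uM CDCA and DMSO) in GeneBLAzer HEK293T cells for 16 h. Beta-lactamase read by CCF4 fluorescence; IC50 from Hill fits.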
# [14] = target: Glucocorticoid receptor (Homo sapiens) (UniProt P04150); assay: qHTS assay for small molecule agonists of glucocorticoid receptor signaling (AID 588532; active means well fitted curve in the direction sought with a large enough effect in the signal ratio, with a control signal flat; the % refers to the signal ratio); conditions: HeLa MMTV-bla, beta-lactamase ratio, agonist, 18 h; stronger effect = higher value; percent of dexamethasone control, DMSO zero
# Outline: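 MMTV-bla HeLa beta-lactamase reporter cells in 1% charcoal/dextran FBS medium, compounds up to 92 uM for 18 h at 37 C, CCF4 readout; normalized to 0.1 uM dexamethasone (100%), EC50 and efficacy from Hill fits.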
# [15] = qHTS assay for small molecule antagonists of peroxisome proliferator-activated receptor delta signaling (AID 588535); conditions: HEK293T PPARd-UAS-bla, beta-lactamase FRET ratio, 18 h; 460 nm channel;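 further: cells co-treated with a PPAR-delta agonist as stimulator during compound exposure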
# Outline: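 Fluorescence from CCF4-loaded GeneBLAzer PPAR-delta-UAS-bla HEK293T cells (2 hrs RT loading) quantified reporter inhibition after an 18 hr, 37 C compound exposure across a titration.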
# [16] = S16 Schwann cell viability assay (CellTiter-Glo assay) (AID 624031); further: nearly all actives have a fitted effect of over 70% in size; further: potency means the concentration at half of the fitted maximal effect
# Outline: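 Native S16 rat Schwann cells in DMEM/10% FBS without phenol red were incubated overnight, then exposed to compounds for 24 h at 37 °C/5% CO2. Viability was read as ATP luminescence (CellTiter-Glo), normalized to no-cell wells and DMSO (0%).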
# Chain of Thyroid hormone receptor beta (Homo sapiens) (P10828 whole entry, looked up): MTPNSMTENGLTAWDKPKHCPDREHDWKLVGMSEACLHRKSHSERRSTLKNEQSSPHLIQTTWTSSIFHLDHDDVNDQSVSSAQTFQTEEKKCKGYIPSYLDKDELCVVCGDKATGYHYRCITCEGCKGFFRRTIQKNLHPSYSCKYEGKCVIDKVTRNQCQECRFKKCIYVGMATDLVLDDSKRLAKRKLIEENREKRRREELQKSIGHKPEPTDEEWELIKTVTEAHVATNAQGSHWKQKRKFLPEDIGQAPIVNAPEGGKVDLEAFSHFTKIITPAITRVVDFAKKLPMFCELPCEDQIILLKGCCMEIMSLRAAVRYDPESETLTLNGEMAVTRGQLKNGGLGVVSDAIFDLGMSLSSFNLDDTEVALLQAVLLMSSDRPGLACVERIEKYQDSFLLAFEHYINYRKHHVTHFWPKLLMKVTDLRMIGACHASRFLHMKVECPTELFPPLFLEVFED
# Chain of Vitamin D3 receptor (Homo sapiens) (P11473 whole entry, looked up): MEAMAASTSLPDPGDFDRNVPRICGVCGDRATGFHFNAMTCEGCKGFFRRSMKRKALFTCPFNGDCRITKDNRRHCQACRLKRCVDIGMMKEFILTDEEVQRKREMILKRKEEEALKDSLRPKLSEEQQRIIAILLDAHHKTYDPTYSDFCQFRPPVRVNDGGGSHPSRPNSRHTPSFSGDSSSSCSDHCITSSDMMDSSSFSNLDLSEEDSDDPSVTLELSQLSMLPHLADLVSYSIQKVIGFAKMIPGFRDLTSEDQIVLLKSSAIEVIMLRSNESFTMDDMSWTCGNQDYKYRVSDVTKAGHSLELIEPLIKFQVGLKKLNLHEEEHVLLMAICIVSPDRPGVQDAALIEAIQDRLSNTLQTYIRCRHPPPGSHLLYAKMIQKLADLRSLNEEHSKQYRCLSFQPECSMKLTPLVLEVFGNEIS
# Chain of Retinoic acid receptor RXR-alpha (Homo sapiens) (P19793 whole entry, looked up): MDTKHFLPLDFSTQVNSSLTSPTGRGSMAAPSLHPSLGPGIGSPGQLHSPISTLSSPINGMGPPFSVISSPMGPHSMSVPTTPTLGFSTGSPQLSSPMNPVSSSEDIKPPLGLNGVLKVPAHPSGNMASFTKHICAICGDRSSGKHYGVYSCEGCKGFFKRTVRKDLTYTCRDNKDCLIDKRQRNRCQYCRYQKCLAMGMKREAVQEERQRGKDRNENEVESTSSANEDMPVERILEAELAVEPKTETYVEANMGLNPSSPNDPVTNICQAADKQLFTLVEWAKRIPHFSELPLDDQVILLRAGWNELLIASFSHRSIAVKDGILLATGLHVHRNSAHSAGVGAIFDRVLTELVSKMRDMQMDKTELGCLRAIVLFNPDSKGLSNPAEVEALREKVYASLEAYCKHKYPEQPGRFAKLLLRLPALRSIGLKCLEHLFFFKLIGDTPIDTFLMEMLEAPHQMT
# Chain of Voltage-gated inwardly rectifying potassium channel KCNH2 (Homo sapiens) (Q12809 whole entry, looked up): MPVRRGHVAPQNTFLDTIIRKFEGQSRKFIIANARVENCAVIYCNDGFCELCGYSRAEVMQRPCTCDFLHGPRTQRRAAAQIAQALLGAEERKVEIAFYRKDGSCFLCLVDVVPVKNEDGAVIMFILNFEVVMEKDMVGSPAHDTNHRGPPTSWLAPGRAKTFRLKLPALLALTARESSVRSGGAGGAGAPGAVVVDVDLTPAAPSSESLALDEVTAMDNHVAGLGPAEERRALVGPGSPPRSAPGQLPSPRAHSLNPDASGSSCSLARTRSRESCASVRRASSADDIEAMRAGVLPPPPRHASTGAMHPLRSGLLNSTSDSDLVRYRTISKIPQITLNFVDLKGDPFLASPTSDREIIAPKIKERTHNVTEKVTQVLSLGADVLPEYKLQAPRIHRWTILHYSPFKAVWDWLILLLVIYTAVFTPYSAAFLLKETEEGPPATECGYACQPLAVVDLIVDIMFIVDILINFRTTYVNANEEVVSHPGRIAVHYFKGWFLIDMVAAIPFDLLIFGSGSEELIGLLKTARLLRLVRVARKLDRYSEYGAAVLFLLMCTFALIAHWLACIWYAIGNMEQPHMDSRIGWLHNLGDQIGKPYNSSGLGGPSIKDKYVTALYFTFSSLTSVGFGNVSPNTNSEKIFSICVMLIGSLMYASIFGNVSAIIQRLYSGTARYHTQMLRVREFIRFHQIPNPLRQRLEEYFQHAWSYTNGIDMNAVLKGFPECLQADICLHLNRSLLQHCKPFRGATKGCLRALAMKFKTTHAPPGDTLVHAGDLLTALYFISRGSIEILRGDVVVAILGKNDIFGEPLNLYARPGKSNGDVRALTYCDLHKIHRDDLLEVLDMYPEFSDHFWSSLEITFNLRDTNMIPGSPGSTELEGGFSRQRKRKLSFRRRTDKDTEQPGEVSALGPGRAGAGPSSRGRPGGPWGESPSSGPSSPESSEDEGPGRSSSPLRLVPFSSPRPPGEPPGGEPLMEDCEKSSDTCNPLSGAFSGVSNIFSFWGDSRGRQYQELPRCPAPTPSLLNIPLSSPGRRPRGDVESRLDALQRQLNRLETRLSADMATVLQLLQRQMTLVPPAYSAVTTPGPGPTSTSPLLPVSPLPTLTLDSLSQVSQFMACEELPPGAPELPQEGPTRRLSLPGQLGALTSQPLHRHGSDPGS
# Chain of Luciferin 4-monooxygenase (Photinus pyralis) (P08659 whole entry, looked up): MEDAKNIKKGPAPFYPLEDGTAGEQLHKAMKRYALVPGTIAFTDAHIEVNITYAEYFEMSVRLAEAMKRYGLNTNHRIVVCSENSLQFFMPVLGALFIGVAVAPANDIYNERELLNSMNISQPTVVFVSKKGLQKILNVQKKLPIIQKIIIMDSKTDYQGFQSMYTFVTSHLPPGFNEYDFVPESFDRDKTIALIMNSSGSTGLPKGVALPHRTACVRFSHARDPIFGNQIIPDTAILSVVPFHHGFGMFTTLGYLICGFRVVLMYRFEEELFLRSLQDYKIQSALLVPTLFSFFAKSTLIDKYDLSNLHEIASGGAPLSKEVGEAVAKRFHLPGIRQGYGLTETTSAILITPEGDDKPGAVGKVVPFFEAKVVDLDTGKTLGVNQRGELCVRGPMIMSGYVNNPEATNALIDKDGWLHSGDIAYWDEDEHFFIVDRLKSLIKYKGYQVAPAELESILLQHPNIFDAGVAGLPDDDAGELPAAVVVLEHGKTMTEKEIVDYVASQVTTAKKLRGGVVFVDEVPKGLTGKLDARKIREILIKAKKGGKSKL
# Chain of Peroxisome proliferator-activated receptor gamma (Homo sapiens) (P37231 whole entry, looked up): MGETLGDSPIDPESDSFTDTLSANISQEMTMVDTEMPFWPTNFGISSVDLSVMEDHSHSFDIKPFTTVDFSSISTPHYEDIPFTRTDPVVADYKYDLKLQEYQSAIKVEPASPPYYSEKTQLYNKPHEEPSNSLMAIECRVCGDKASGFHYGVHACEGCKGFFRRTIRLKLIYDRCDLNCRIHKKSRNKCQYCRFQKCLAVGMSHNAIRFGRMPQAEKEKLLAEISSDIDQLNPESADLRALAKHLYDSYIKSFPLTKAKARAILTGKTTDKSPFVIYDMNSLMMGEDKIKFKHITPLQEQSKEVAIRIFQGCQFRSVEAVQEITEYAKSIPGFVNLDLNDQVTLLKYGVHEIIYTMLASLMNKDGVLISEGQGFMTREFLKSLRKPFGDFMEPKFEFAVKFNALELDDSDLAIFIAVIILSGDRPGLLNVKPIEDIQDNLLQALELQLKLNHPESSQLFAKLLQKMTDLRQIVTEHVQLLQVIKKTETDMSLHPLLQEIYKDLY
# Chain of Glucocorticoid receptor (Homo sapiens) (P04150 whole entry, looked up): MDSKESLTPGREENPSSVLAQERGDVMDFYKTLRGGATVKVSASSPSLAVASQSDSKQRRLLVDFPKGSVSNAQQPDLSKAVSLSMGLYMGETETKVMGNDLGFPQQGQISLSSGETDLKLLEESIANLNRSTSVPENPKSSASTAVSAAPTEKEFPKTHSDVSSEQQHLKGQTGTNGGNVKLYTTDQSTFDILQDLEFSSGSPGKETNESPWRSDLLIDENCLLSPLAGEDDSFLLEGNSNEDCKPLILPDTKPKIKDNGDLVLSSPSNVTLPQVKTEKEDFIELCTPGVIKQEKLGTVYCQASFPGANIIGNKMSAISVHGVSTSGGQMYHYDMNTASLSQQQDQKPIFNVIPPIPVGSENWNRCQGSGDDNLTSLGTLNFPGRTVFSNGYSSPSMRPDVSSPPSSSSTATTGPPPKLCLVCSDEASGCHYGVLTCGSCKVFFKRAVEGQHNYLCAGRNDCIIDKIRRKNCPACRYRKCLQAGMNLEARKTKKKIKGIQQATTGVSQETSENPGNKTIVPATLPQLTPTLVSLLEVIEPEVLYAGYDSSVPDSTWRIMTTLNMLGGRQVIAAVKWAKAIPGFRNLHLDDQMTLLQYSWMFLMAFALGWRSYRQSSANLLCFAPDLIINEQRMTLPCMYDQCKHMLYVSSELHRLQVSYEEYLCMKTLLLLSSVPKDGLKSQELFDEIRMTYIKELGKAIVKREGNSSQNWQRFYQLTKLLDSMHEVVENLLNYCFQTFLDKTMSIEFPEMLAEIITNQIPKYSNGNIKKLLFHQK
# Chain of Bile acid receptor (Homo sapiens) (Q96RI1 whole entry, looked up): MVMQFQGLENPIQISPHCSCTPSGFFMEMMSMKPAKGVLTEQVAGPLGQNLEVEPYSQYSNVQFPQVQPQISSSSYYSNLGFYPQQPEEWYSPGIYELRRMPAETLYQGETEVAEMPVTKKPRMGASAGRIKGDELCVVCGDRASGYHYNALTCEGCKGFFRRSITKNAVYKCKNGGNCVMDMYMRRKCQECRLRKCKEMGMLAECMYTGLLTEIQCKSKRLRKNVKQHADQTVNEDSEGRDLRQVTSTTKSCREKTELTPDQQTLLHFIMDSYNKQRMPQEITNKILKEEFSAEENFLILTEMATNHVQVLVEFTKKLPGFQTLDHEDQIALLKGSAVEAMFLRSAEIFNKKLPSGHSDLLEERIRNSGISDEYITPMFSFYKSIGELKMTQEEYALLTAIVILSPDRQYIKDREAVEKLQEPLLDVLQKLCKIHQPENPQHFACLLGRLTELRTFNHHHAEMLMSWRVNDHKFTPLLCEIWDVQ
smiles,measurement,setting,value
OCCOCCN1CCN(C(c2ccccc2)c2ccc(Cl)cc2)CC1 (configuration not stated),outcome,[1],inactive
same,outcome,[2],inactive
same,outcome,[3],inactive
same,outcome,[4],inactive
same,max response,[5],11.6%
same,Potency,[6],inactive
same,outcome,[7],inactive
same,max response,[8],2.38%
same,max response,[9],-14.3% (inactive)
same,activity change % (negative = inhibition),[10],-10.5% (inactive)
C[C@]12CCC(=O)C=C1CC[C@@H]1[C@@H]2[C@@H](O)C[C@@]2(C)[C@H]1CC[C@]2(O)C(=O)COC(=O)CCC(=O)O,Potency,[11],inactive
same,Potency,[12],inactive
Cc1ccc(O)cc1,outcome,[13],inactive
same,activation,[14],-6.73% (inactive)
same,max response,[15],-30.2%
same,outcome,[1],inactive
same,outcome,[2],inactive
same,outcome,[3],inactive
same,outcome,[4],inactive
same,max response,[5],-3.32%
same,Potency,[6],inactive
same,outcome,[7],inactive
same,max response,[8],-4.07%
same,max response,[9],9.57% (inactive)
same,activity change % (negative = inhibition),[10],-4.08% (inactive)
same,Potency,[11],inactive
Nc1nnnn1-c1ccccc1,Potency,[12],inactive
CN1CCCN(C(c2ccccc2)c2ccc(Cl)cc2)CC1 (configuration not stated),Potency,[11],8.91 µM (active)
same,Potency,[12],inactive
same,Potency,[16],32.2 µM (active)
O=C(O)c1ccccc1S,Potency,[12],inactive
Nc1ccc2cc3ccc(N)cc3nc2c1,Potency,[11],12.6 µM (active)
same,Potency,[12],inactive
same,Potency,[16],inactive
CC(NCCC(c1ccccc1)c1ccccc1)c1ccccc1 (configuration not stated),Potency,[11],2.24 µM (active)
same,Potency,[16],25.6 µM (active)
NC(N)=NCCCCN=C(N)N,Potency,[11],inactive
same,Potency,[12],inactive
N#C/C(=C1/SC[C@@H](c2ccc(Cl)cc2Cl)S1)n1ccnc1,Potency,[12],inactive
COc1cccc2c1[C@@H]1CN(CCCCn3c(=O)[nH]c4c(sc5ncc(-c6ccccc6)nc54)c3=O)C[C@@H]1CO2,Potency,[11],5.01 µM (active)
same,Potency,[12],inactive
C[C@@]12CCC[C@H]1[C@@H]1CC[C@H]3C[C@@H](O)CC[C@]3(C)[C@H]1CC2,Potency,[12],inactive
CN(C)C(=O)CNC(=O)Cc1ccccc1,Potency,[12],inactive
C[N+](C)(C)CCO,Potency,[11],inactive
same,Potency,[12],inactive
CCN(CC)CCNC(=O)c1ccc(NS(C)(=O)=O)cc1,Potency,[12],inactive
CCOC(=O)Cn1cccc1-c1nc(-c2ccc(OC)cc2)c(-c2ccc(OC)cc2)s1,Potency,[12],inactive

# Source: PubChem BioAssay (NCATS)
